From PubChem
V-ATPase pH: regulators of yeast V-ATPase proton transport; S. cerevisiae, pHLuorin cytosolic pH fluorescence; response, % at 10 µM; hit rate 0.37% among 350,000; in the data active = response mostly above about 7.3%, no sharp cut-off; inactive = mostly below about 5.4%; note: actives read high
Efflux pump mplx: inhibitors of Candida antifungal efflux pumps expressed in yeast; S. cerevisiae Candida pump triplex, Nile Red efflux; inhibition, % at 10 µM; hit rate 0.44% among 330,000; AID 485275;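 active = plate passing quality check with inhibition over a set limit, or well fluorescence over plate mean plus 4 SD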;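 note: Nile Red retained in pooled yeast measured as flow cytometry median fluorescence; 0% = buffer negative control and 100% = Enniatin B positive control; higher means more Nile Red kept so more efflux inhibition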
NPR2 activator: GC-B (human) receptor activation; P20594; HEK293-GC-B cells, CNP EC30, cGMP TR-FRET; 0% at EC30 CNP, 100% saturating CNP; activation, % at 10 µM; hit rate 0.11% among 370,000; AID 1920062;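 active = activation at 10 µM reaching about 35% in either raw or pattern-adjusted values, limit read from the data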
Rce1 inh: blocks yeast Ras-converting enzyme; calls only; yeast membranes, quenched prenylated peptide cleavage fluorescence; hit rate 0.27% among 290,000; AID 2563;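 active = fall in fluorescence gain of 50% or more versus controls, with final raw signal at or below 3038400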;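 note: plate controls were neutral control wells for no effect and wells lacking membranes for full effect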
NSD2 HMT inh: inhibitors of human histone methyltransferase NSD2; O96028; NSD2 peptide methylation, AlphaScreen, 120 min; inhibition, % at 12.5 µM; hit rate 0.54% among 310,000; AID 743445; in the data active = inhibition above about 50%
GC-A act: GC-A (human) enzyme activation. P16066. HEK293 GC-A cells, cGMP TR-FRET, EC30 ANP; 0% at EC30 ANP, 100% saturating ANP. activation, % at 10 µM. hit rate 0.14% among 370,000. AID 1671463; in the data active = activation above about 40%
Target sequence (P16066 whole entry, looked up): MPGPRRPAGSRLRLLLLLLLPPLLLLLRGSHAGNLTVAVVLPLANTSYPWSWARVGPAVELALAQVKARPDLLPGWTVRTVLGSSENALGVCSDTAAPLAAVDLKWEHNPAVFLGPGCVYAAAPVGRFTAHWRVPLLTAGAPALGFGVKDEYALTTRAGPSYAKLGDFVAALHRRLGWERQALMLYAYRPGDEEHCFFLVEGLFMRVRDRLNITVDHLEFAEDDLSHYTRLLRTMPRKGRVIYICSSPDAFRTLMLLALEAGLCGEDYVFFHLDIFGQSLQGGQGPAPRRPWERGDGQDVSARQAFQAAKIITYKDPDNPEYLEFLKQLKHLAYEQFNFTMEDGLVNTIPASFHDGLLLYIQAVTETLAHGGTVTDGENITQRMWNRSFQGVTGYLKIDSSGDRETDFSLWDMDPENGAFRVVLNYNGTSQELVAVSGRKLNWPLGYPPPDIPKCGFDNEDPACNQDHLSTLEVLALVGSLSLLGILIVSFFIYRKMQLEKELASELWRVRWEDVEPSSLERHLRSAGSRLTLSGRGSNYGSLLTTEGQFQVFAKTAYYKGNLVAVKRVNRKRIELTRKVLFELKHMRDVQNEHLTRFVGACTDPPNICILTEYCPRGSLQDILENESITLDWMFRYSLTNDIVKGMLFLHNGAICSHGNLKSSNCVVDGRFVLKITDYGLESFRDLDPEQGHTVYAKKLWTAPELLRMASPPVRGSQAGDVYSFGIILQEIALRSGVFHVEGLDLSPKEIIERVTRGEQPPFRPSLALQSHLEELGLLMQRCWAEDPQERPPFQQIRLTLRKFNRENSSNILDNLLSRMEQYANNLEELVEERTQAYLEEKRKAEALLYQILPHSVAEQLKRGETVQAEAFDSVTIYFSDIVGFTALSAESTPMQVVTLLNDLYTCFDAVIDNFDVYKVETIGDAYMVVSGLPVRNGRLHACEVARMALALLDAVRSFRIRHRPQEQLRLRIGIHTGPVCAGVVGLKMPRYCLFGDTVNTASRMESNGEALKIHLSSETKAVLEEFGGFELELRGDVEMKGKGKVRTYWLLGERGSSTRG
Starred values were filed as active, the others as inactive. Shown are actives, neighbours in structure and some others; about 1.6% of the full set was active somewhere.

For O=C(Nc1cc(S(=O)(=O)N2CCOCC2)ccc1N1CCCC1)c1cnccn1 the results were V-ATPase pH -4, Efflux pump mplx 0, NPR2 activator 3, Rce1 inh active, NSD2 HMT inh -2 and GC-A act 5.
CCCCOC(=O)Nc1nc(C)c(C(=O)OCC)s1 was read as V-ATPase pH 3, Efflux pump mplx 0, NPR2 activator -2, Rce1 inh active, NSD2 HMT inh -2 and GC-A act 7.
`CCC(NC(=O)c1ccc2c(c1)c(C)c(C)n2Cc1ccc(-c2ccccc2C#N)cc1)c1ccccc1` (stereo not given) gave NPR2 activator 2 and GC-A act 0.
Screening COc1cc(/C=N/NC(=S)NC(C)C)ccc1OCC(=O)Nc1c(C)cc(C)cc1C returned V-ATPase pH 18, Efflux pump mplx 0, NPR2 activator 44*, Rce1 inh inactive, NSD2 HMT inh -1 and GC-A act 34.
For CC(=O)Nc1ccc2oc(-c3cc(F)c(F)cc3Cl)nc2c1 the results were V-ATPase pH 3, Efflux pump mplx 0, NPR2 activator -8, Rce1 inh inactive, NSD2 HMT inh 1 and GC-A act 58*.
Cc1ccc(O)c(C(=O)c2cnc3c(c2)CN(C)C(=O)N3)c1 was read as V-ATPase pH -1, Efflux pump mplx 0, NPR2 activator -1, Rce1 inh inactive, NSD2 HMT inh 1 and GC-A act 1.
`N#CC1=C(N)OC2=C(CCc3ccccc32)C1c1ccccc1` (stereo not given) gave V-ATPase pH -4, Efflux pump mplx 0, NPR2 activator -1, Rce1 inh inactive, NSD2 HMT inh -3 and GC-A act -7.
For Nc1c(Cl)cc(C2=NCCn3nc4cc(C(F)(F)F)ccc4c32)cc1Cl the results were V-ATPase pH -3, Efflux pump mplx 0, NPR2 activator 0, Rce1 inh active and GC-A act 7.
Screening O=C1C=C(Nc2ccccc2C(=O)O)c2ccccc2C1=O returned V-ATPase pH 2, Efflux pump mplx 0, NPR2 activator -7, Rce1 inh inactive and GC-A act -8.
Cc1ccccc1NC(=O)c1ccccc1NC(=O)c1ccco1 was read as V-ATPase pH 0, Efflux pump mplx 0, NPR2 activator -4, Rce1 inh inactive, NSD2 HMT inh -4 and GC-A act -2.
For COC(=O)[C@H](C(C)C)N(CCCc1cn(CC2CCCCC2)nn1)S(=O)(=O)c1ccccc1Br the results were NPR2 activator 2 and GC-A act 0.
CCOc1ccc(N2CC(C(=O)Nc3nnc(Cc4ccc(OC)cc4)s3)CC2=O)cc1 (stereo not given) was read as V-ATPase pH 4, Efflux pump mplx 0, NPR2 activator 7, Rce1 inh inactive, NSD2 HMT inh 7 and GC-A act 3.
`C=CCN(CC#CCN(C)C(=O)c1cccn1C(=O)OC(C)(C)C)Cc1ccc(OC)cc1OC` gave NPR2 activator -12 and GC-A act -12.
Screening CN[C@H]1C[C@H]2c3[nH]c4cccc(-c5cccc(F)c5)c4c3CCN2C(=O)[C@H]1[C@H](C)O returned NPR2 activator -8 and GC-A act -5.
COc1ccc2oc(-c3ccccc3)c(C(=O)N3CCOCC3)c2c1 was read as V-ATPase pH 8, Efflux pump mplx 0, NPR2 activator -4, Rce1 inh active, NSD2 HMT inh -2 and GC-A act -5.
For CCCC/C=C1/[C@@H](c2ccc(Cl)cc2)N(Cc2ccc3c(c2)OCO3)C2=N[C@@H](c3ccccc3)CC(=O)N21 the results were NPR2 activator 5 and GC-A act 4.
Nc1nc(CN2CCN(c3ccccc3F)CC2)nc(Nc2ccc3c(c2)OCCO3)n1 was read as V-ATPase pH 16*, Efflux pump mplx 0, NPR2 activator 10, Rce1 inh inactive, NSD2 HMT inh 0 and GC-A act -1.
For Nc1nonc1-n1nnc(C(=O)N/N=C/c2ccoc2)c1CSc1ccccc1 the results were V-ATPase pH -3, Efflux pump mplx 0, Rce1 inh active and NSD2 HMT inh 1.
